We go through 10 compounds from PubChem BioAssay (NCI).

About 79,000 compounds went through this panel and 15% of them were active in at least one assay; those are over-represented in the sample as a whole. Unmarked numbers belong to inactive results. Active and inactive are the calls of the source. Cut-off read from the data, not from the text of the source: active = growth inhibition above about 70%; inactive = the rest.

Assay [1] can be described thus: NCI Yeast Anticancer Drug Screen. Data for the rad50 strain (AID 155).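 Note: 0% = growth of vehicle-only cultures of the same strain.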 The conditions noted are these: S. cerevisiae rad50 strain growth inhibition, hits give high values. Summed up:
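A DNA repair-deficient yeast mutant serves as the test organism; compound-induced growth inhibition is calculated against vehicle-treated cells.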

Assay [2] can be described thus: NCI Yeast Anticancer Drug Screen. Data for the mec2-1 strain (AID 157). To be noted: S. cerevisiae mec2-1 strain, hits give high values. Summed up: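 Cells of the genetically defined mec2-1 yeast strain are incubated with test compound. Inhibition of growth is calculated against vehicle-treated controls.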
Assay [3] can be described thus: NCI Yeast Anticancer Drug Screen. Data for the sgs1 mgt1 strain (AID 161).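 Note: 0% = growth of cultures given vehicle only.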 To be noted: S. cerevisiae sgs1 mgt1 strain, hits give high values. Summed up: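 Genetically altered yeast, compound exposure, growth inhibition relative to vehicle.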
A short description of assay [4]: NCI Yeast Anticancer Drug Screen. Data for the cln2 rad14 strain (AID 165).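 Note: 0% = growth equal to vehicle treated cultures.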 The conditions noted are these: S. cerevisiae cln2 rad14 strain, hits give high values. The method in brief: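 The screen exposed genetically defined yeast (cln2 rad14) to test compounds and scored growth inhibition relative to vehicle-treated controls.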
Assay [5] in a line: NCI Yeast Anticancer Drug Screen. Data for the bub3 strain (AID 167). To be noted: S. cerevisiae bub3 mutant strain, hits give high values. The method in brief: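 Inhibition values come from growth of compound-treated mutant yeast normalised to vehicle-treated controls.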
A short description of assay [6]: NCI Yeast Anticancer Drug Screen. Data for the mlh1 rad18 strain (AID 175). The conditions noted are these: S. cerevisiae mlh1 rad18 strain growth inhibition, hits give high values. The method in brief:
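Compound-treated yeast growth, normalised to vehicle controls. Strain bears defined DNA repair mutations.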

Where [7] appears, read: at 5.0 µM (retest, dose inferred, filed as 0.5).
The mark [8] stands for this setting: at 50.0 µM (retest, dose inferred, filed as 5.0).

As to `CC[n+]1c(/C=C/c2cc(C(=O)OC)n3c2sc2ccccc23)sc2ccccc21`, the growth inhibition was 43% in assay [1] (setting [7]); 99% (active) in assay [1] (setting [8]); 99% (active) in assay [1] (at 50.0 µM); 38% in assay [2] (setting [7]); 99% (active) in assay [2] (setting [8]); 99.2% (active) in assay [2] (at 50.0 µM). For the same compound, the growth inhibition in assay [3] (setting [7]) is 3%; in assay [3] (setting [8]), 99% (active); in assay [3] (at 50.0 µM) it was 99.2% (active); in assay [4] (setting [7]), 25%; in assay [4] (setting [8]), 99% (active); in assay [4] (at 50.0 µM) it was 98.4% (active). Further, the growth inhibition is 49% in assay [5] (setting [7]); 99% (active) in assay [5] (setting [8]); 98.6% (active) in assay [5] (at 50.0 µM); 61% in assay [6] (setting [7]); 99% (active) in assay [6] (setting [8]); 98.8% (active) in assay [6] (at 50.0 µM).

Turning to `O=C1C=CC(=O)c2c(O)c(N3CCN(CCO)CC3)c(Cl)c(O)c21`, the growth inhibition in assay [1] (setting [7]) is 37%; in assay [1] (setting [8]), 95% (active); in assay [1] (at 50.0 µM), 84.7% (active); in assay [2] (setting [7]), 33%; in assay [2] (setting [8]) it was 99% (active); in assay [2] (at 50.0 µM), 89.8% (active). Moreover, the growth inhibition in assay [3] (setting [7]) is 48%; in assay [3] (setting [8]) it was 99% (active); in assay [3] (at 50.0 µM) it was 90.7% (active); in assay [4] (setting [7]) it was 26%; in assay [4] (setting [8]), 82% (active); in assay [4] (at 50.0 µM), 86.8% (active). Further, the growth inhibition was 47% in assay [5] (setting [7]); 98% (active) in assay [5] (setting [8]); 88.5% (active) in assay [5] (at 50.0 µM); 41% in assay [6] (setting [7]); 98% (active) in assay [6] (setting [8]); 88.8% (active) in assay [6] (at 50.0 µM).

For the compound `CN(C)c1ccc2c(c1)Cc1cc(NC(=O)/C=C/C(=O)O)ccc1-2`, the growth inhibition in assay [1] (setting [7]) is -31%; in assay [1] (setting [8]), -21%; in assay [1] (at 50.0 µM), -6.7%; in assay [2] (setting [7]) it was -10%; in assay [2] (setting [8]) it was -19%; in assay [2] (at 50.0 µM) it was -2.05%. The growth inhibition is -13% in assay [3] (setting [7]); 12% in assay [3] (setting [8]); -8.55% in assay [3] (at 50.0 µM); -5% in assay [4] (setting [7]); 6% in assay [4] (setting [8]); -5.6% in assay [4] (at 50.0 µM). Moreover, the growth inhibition in assay [5] (setting [7]) was 2%; in assay [5] (setting [8]), -3%; in assay [5] (at 50.0 µM) it was -10.7%; in assay [6] (setting [7]), -2%; in assay [6] (setting [8]), 7%; in assay [6] (at 50.0 µM), -4.7%.

As to `COCCCNC(=O)SC`, the growth inhibition in assay [1] (setting [7]) is 0%; in assay [1] (setting [8]) it was -2%; in assay [1] (at 50.0 µM), -9.65%; in assay [2] (setting [7]), 2%; in assay [2] (setting [8]), -1%; in assay [2] (at 50.0 µM), -22.4%. Moreover, the growth inhibition was 3% in assay [3] (setting [7]); 2% in assay [3] (setting [8]); -15.6% in assay [3] (at 50.0 µM); -2% in assay [4] (setting [7]); 0% in assay [4] (setting [8]); 56.6% in assay [4] (at 50.0 µM). Moreover, the growth inhibition in assay [5] (setting [7]) was 0%; in assay [5] (setting [8]), 2%; in assay [5] (at 50.0 µM), -6.85%; in assay [6] (setting [7]), 0%; in assay [6] (setting [8]) it was -2%; in assay [6] (at 50.0 µM), 19.1%.

Turning to `Nc1ccc2c(SCCSc3c4ccccc4nc4cc(N)ccc34)c3ccccc3nc2c1`, the growth inhibition in assay [1] (setting [7]) is 25%; in assay [1] (setting [8]), 81% (active); in assay [1] (at 50.0 µM), 56%; in assay [2] (setting [7]) it was 20%; in assay [2] (setting [8]), 62%; in assay [2] (at 50.0 µM), 33%. Moreover, the growth inhibition in assay [3] (setting [7]) was 28%; in assay [3] (setting [8]), 76% (active); in assay [3] (at 50.0 µM), 52.6%; in assay [4] (setting [7]), 6%; in assay [4] (setting [8]), 28%; in assay [4] (at 50.0 µM) it was -8.65%. In addition, the growth inhibition in assay [5] (setting [7]) is 1%; in assay [5] (setting [8]) it was -14%; in assay [5] (at 50.0 µM), -6.05%; in assay [6] (setting [7]), 23%; in assay [6] (setting [8]), 46%; in assay [6] (at 50.0 µM), 29.9%.

As for `c1cc[c]([Sn]([S]c2cccc3cccnc23)([S]c2cccc3cccnc23)[c]2ccccc2)cc1`, the growth inhibition in assay [1] (setting [7]) is 98% (active); in assay [1] (setting [8]), 99% (active); in assay [1] (at 50.0 µM), 96.8% (active); in assay [2] (setting [7]), 99% (active); in assay [2] (setting [8]) it was 100% (active); in assay [2] (at 50.0 µM), 98% (active). Further, the growth inhibition is 98% (active) in assay [3] (setting [7]); 99% (active) in assay [3] (setting [8]); 98% (active) in assay [3] (at 50.0 µM); 98% (active) in assay [4] (setting [7]); 98% (active) in assay [4] (setting [8]); 95.5% (active) in assay [4] (at 50.0 µM). In addition, the growth inhibition was 98% (active) in assay [5] (setting [7]); 99% (active) in assay [5] (setting [8]); 95.9% (active) in assay [5] (at 50.0 µM); 98% (active) in assay [6] (setting [7]); 99% (active) in assay [6] (setting [8]); 97.6% (active) in assay [6] (at 50.0 µM).

Take `C=CCC(O)C(=O)OC1CC(C)CCC1C(C)(C)c1ccccc1` (stereo not given): the growth inhibition in assay [1] (setting [7]) was -1%; in assay [1] (setting [8]), 99% (active); in assay [1] (at 50.0 µM) it was 99% (active); in assay [2] (setting [7]) it was 6%; in assay [2] (setting [8]), 99% (active); in assay [2] (at 50.0 µM) it was 99.2% (active). Besides, the growth inhibition in assay [3] (setting [7]) is 8%; in assay [3] (setting [8]), 99% (active); in assay [3] (at 50.0 µM), 99.5% (active); in assay [4] (setting [7]), -6%; in assay [4] (setting [8]) it was 98% (active); in assay [4] (at 50.0 µM) it was 98.8% (active). Also, the growth inhibition in assay [5] (setting [7]) was 8%; in assay [5] (setting [8]) it was 98% (active); in assay [5] (at 50.0 µM) it was 99.4% (active); in assay [6] (setting [7]), 9%; in assay [6] (setting [8]), 98% (active); in assay [6] (at 50.0 µM) it was 99.2% (active).

On to `NC(=O)/C=C/C(=O)c1c(Cl)cccc1Cl`, for which the growth inhibition in assay [1] (setting [7]) was 97% (active); in assay [1] (setting [8]) it was 100% (active); in assay [1] (at 50.0 µM), 91.1% (active); in assay [2] (setting [7]), 99% (active); in assay [2] (setting [8]), 100% (active); in assay [2] (at 50.0 µM), 92% (active). Besides, the growth inhibition was 99% (active) in assay [3] (setting [7]); 100% (active) in assay [3] (setting [8]); 91.7% (active) in assay [3] (at 50.0 µM); 46% in assay [4] (setting [7]); 98% (active) in assay [4] (setting [8]); 90.3% (active) in assay [4] (at 50.0 µM). Besides, the growth inhibition in assay [5] (setting [7]) was 99% (active); in assay [5] (setting [8]), 100% (active); in assay [5] (at 50.0 µM), 88.3% (active); in assay [6] (setting [7]), 100% (active); in assay [6] (setting [8]) it was 100% (active); in assay [6] (at 50.0 µM), 91% (active).

As to `Cc1cc(SC#N)cc(C)c1O`, the growth inhibition in assay [1] (setting [7]) is 6%; in assay [1] (setting [8]), 65%; in assay [1] (at 50.0 µM), 82% (active); in assay [2] (setting [7]), -3%; in assay [2] (setting [8]) it was 47%; in assay [2] (at 50.0 µM), 63.1%. The growth inhibition in assay [3] (setting [7]) was -1%; in assay [3] (setting [8]), 45%; in assay [3] (at 50.0 µM) it was 74% (active); in assay [4] (setting [7]) it was 32%; in assay [4] (setting [8]) it was 69%; in assay [4] (at 50.0 µM), 49%. Further, the growth inhibition was -4% in assay [5] (setting [7]); 63% in assay [5] (setting [8]); 78.9% (active) in assay [5] (at 50.0 µM); -5% in assay [6] (setting [7]); 81% (active) in assay [6] (setting [8]); 83.5% (active) in assay [6] (at 50.0 µM).

Take `COC(=O)c1ccc(OC)cc1`: the growth inhibition was 2% in assay [1] (setting [7]); -1% in assay [1] (setting [8]); 49.9% in assay [1] (at 50.0 µM); 3% in assay [2] (setting [7]); -3% in assay [2] (setting [8]); 3.4% in assay [2] (at 50.0 µM). Also, the growth inhibition in assay [3] (setting [7]) was -1%; in assay [3] (setting [8]) it was -4%; in assay [3] (at 50.0 µM) it was 49.8%; in assay [4] (setting [7]), -1%; in assay [4] (setting [8]), -7%; in assay [4] (at 50.0 µM) it was 20.7%. The growth inhibition in assay [5] (setting [7]) is 3%; in assay [5] (setting [8]) it was 2%; in assay [5] (at 50.0 µM), 69.1%; in assay [6] (setting [7]), 3%; in assay [6] (setting [8]), -3%; in assay [6] (at 50.0 µM) it was 16.2%.
